Bioassay records from PubChem.
LANA-H2B inh = blocks KSHV LANA binding to histone H2A/H2B | Q9QR71 | cell-free LANA-H2A/H2B peptide, fluorescence polarization | inhibition, % (concentration not given with the values) | 320,000 compounds, 0.6% hits | AID 2629; in the data active means inhibition mostly above about 10%, no sharp cut-off; inactive means mostly below about 6.7%
Target sequence (Q9QR71 whole entry, looked up): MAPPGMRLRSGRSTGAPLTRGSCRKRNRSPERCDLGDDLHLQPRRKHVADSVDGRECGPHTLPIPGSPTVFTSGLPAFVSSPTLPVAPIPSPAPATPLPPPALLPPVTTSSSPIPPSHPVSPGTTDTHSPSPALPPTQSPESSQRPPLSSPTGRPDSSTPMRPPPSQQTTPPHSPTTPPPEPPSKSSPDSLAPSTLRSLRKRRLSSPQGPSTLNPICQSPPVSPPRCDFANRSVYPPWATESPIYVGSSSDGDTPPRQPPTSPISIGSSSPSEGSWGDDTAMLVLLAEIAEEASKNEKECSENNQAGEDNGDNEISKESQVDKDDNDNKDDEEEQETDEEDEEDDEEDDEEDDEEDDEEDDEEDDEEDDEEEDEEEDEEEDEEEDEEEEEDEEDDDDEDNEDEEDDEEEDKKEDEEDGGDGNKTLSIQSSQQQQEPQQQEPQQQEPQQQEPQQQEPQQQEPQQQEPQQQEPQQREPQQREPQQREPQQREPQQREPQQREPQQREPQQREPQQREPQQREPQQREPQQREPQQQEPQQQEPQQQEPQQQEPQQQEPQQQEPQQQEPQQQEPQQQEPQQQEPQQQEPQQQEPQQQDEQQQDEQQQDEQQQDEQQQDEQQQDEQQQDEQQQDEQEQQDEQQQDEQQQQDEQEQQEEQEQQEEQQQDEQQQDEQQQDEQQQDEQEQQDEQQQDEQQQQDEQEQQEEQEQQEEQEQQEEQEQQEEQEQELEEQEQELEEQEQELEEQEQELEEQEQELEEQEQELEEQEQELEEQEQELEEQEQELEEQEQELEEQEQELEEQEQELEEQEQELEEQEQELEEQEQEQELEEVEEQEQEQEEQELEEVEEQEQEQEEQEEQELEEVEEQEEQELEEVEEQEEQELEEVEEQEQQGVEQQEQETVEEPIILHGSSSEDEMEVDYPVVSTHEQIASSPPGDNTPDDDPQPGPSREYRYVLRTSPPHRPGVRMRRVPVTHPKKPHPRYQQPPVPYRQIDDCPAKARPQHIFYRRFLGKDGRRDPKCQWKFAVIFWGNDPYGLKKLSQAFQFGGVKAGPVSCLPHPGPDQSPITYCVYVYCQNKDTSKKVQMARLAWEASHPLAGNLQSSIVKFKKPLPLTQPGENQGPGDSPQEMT
Rtt109 HAT inh = C. albicans Rtt109 histone acetyltransferase inhibition; Q5AAJ8; purified Rtt109/Vps75, ThioGlo CoA-SH fluorescence, 4 h; inhibition, % at 34.9 µM; 330,000 compounds, 0.16% hits;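 active means inhibition of at least 50% in every replicate; inconclusive means best replicate reaches 50% inhibition but some replicates fall short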
ALR inh = inhibitors of human sulfhydryl oxidase ALR; P55789; purified ALR, DTT oxidation, H2O2 HRP-luminol luminescence; inhibition, % (test concentration not listed); 290,000 compounds, 3.8% hits; AID 485317;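 active means mean replicate inhibition above about 79%, with every replicate also reaching it, limit read from the data; inconclusive means only one of the two criteria met; inactive means mean below limit and not every replicate reaching it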
PRMT1 FP inh = blocks human protein arginine methyltransferase 1; recombinant PRMT1, activity-based probe fluorescence polarization; 370,000 compounds, 1.3% hits; Q99873; inhibition, % at 2.79 µM;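 active means inhibition above about 21% made by adding two undisclosed values, limit read from the data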
ABHD5-PLIN5 inh = blocks binding of human ABHD5 to perilipin-5. Q00G26+Q8WTS1. Split G. princeps luciferase complementation, luminescence, 4 h. inhibition, % at 4 µM. 360,000 compounds, 0.78% hits. AID 602281;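 active means inhibition above the mean inhibition across every tested compound plus 3 SD, cut at about 22% in these data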;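 further: 0% = DMSO only wells and the 100% control is not disclosed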
rCAG binder = molecules binding r(CAG) RNA repeats. 370,000 compounds, 1.3% hits. AID 651821. r(CAG) RNA repeat, TO-PRO-1 dye displacement fluorescence. inhibition, % at 3 µM;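 active means inhibition above the plate cutoff, the mean of all test compounds on that plate plus 3 SD, cut at about 35% in these data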;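 further: 0% = DMSO alone and 100% = 100 µM mitoxantrone as full dye displacement; higher means more dye released from RNA so lower well fluorescence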
PRMT1 inh conf = confirmation of human PRMT1 inhibitors; inhibition, % at 2.79 µM; recombinant His-PRMT1, activity-based probe fluorescence polarization; 3,300 compounds, 42% hits; shares compounds with PRMT1 FP inh;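 active means mean inhibition across replicates above the hit cutoff derived for the earlier primary screen, cut at about 22% in these data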
The depositor's hits bear a star; ? = inconclusive; · = no result shown. Hits are enriched below; roughly 5.9% of the tested compounds scored in any of these assays.

SMILES | LANA-H2B inh | Rtt109 HAT inh | ALR inh | PRMT1 FP inh | ABHD5-PLIN5 inh | rCAG binder | PRMT1 inh conf
CC(C)C1CC(N(C)C)=CC(=S)N1 (stereo not drawn) | · | · | · | 35* | · | 5 | 1
O=c1c(-c2cccc3ccccc23)[n+]([O-])c2ccccc2n1O | 1 | -9 | -14 | 25* | -3 | 5 | -1
CC(C)(C)c1ccc(S(=O)(=O)N2CCC(C(=O)NCc3cccs3)CC2)cc1 | · | · | · | 1 | · | 3 | ·
CCCCCCNC(=O)c1cc(-c2ccco2)nc2ccccc12 | -3 | 12 | · | 42* | 14 | 5 | 19
Cc1ccc(NC(=O)CNCc2ccccc2Cl)cc1S(=O)(=O)N(C)C | -3 | -4 | · | 2 | -2 | 1 | ·
Cc1ccc(C2SCC(=O)N2Cc2ccccc2)cc1 (stereo not drawn) | -1 | -6 | 3 | 2 | 6 | 1 | ·
Cn1cccc1C(=O)N1CCN(S(=O)(=O)c2cccc3ccccc23)CC1 | · | · | · | -2 | · | 5 | ·
CCCCOc1ccc(C(=O)O)cc1 | 5 | 5 | 0 | 5 | -3 | 1 | ·
Fc1cccc(Cl)c1C1Nc2cccc3cccc(c23)N1 | 0 | 10 | -16 | 33* | 1 | 26 | 27*
COc1ccccc1C(=O)NCC(=O)N(C)Cc1nc2ccccc2c(=O)[nH]1 | · | · | · | 3 | 6 | 1 | ·
CCc1ccccc1N1CSC2=C(C#N)C(c3cc(OC)c(OC)cc3OC)CC(=O)N2C1 (stereo not drawn) | -8 | 4 | -47 | 62* | -8 | 24 | 79*
O=C(Cc1cccc(NC(=O)C2CCN(C(=O)C3CCCC3)CC2)c1)Nc1cccc(C(=O)N2CCOCC2)c1 | · | 1 | · | 1 | 5 | 1 | ·
c1ccc(-c2csc(NNC3=NCCCCC3)n2)cc1 | -4 | 0 | ? | 67* | 3 | 4 | 17
COc1ccc(NC(=O)CSc2ccc(-c3ccco3)nn2)cc1 | -5 | 6 | -1 | 37* | 3 | 20 | 54*
COc1cc(C(=O)OCC(=O)N2CCCC2=O)cc(OC)c1C | 1 | 11 | 0 | 96* | 7 | 0 | -1
CCOC(=O)CN1C(=O)S/C(=C\c2ccc3c(c2)OCO3)C1=O | 2 | -2 | -2 | -1 | 5 | 6 | ·
O=C(NCc1ccc(C(=O)N2CCCN(Cc3ccccc3)CC2)cc1)c1cccc(Br)c1 | · | · | · | 1 | · | 3 | ·
CCN1CCc2c(sc(NC(=O)Nc3ccc(Cl)c(Cl)c3)c2C(N)=O)C1 | -13 | 8 | 54 | 45* | 18 | 19 | 5
COc1cccc(-c2nc(=S)c3c(o2)CCCC3)c1 | -4 | 23 | 50 | 2 | 1 | 0 | ·
COc1sc(SC)cc1/C=N/NC(=O)c1ccncc1 | -2 | -21 | 12 | 38* | -4 | 2 | -1
Cc1c(N2C(=O)CSC2c2ccc([N+](=O)[O-])cc2)c(=O)n(-c2ccccc2)n1C (stereo not drawn) | 4 | -3 | · | 2 | -1 | -4 | ·
O=c1c2ccccc2ncn1-c1ccc(Cl)cc1Cl | -7 | · | -12 | 0 | 2 | -6 | ·
O=C(O)CN1C(=O)C2C3CC(C2C1=O)C1C(c2ccccc2)c2sc(=O)[nH]c2SC31 (stereo not drawn) | 3 | -42 | · | 29* | 0 | 8 | 29*
O=C(C1CCCN(S(=O)(=O)c2ccc(F)cc2)C1)N1CCN(Cc2ccccc2)CC1 (stereo not drawn) | · | · | · | -8 | · | 1 | ·
CCOCC(=O)Nc1cc(S(=O)(=O)N2CCOCC2)ccc1N1CCCCC1 | -4 | -3 | 1 | 41* | 0 | 3 | 7
SMILES | LANA-H2B inh | Rtt109 HAT inh | ALR inh | PRMT1 FP inh | ABHD5-PLIN5 inh | rCAG binder | PRMT1 inh conf
CC(C(=O)N1CCCC1)N(c1ccc(Cl)cc1)S(C)(=O)=O (stereo not drawn) | · | · | · | -2 | -1 | 2 | ·
Cc1ccc(S(=O)(=O)N/N=C/c2c[nH]c3ccccc23)cc1 | -4 | 2 | 74 | 0 | 2 | 18 | ·
O=C(CSc1oc(-c2ccco2)nc1S(=O)(=O)c1ccccc1)NCC1CCCO1 (stereo not drawn) | 0 | -3 | 1 | 10 | 5 | 8 | ·
COC(=O)c1cc2c(c3c4cc(OC)ccc4n(S(=O)(=O)c4cccc(C)c4)c13)C(=O)N(Cc1ccccc1OC)C2 | · | · | · | 3 | · | 16 | ·
O=c1c(-c2ccc(O)cc2)coc2cc(OC3OC(CO)C(O)C(O)C3O)cc(O)c12 (stereo not drawn) | 1 | -2 | 58 | -2 | 7 | -1 | ·
COC(=O)c1cnn(-c2ccc(F)cc2F)c1/C=N/NC(=S)Nc1ccccc1 | · | · | · | 6 | · | · | ·
COc1ccccc1-n1c(SCC(=O)NCc2ccc3c(c2)OCO3)nc2cc([N+](=O)[O-])ccc21 | 1 | 5 | -6 | 84* | 23* | 7 | 26*
CCC(=S)/C=C1\Sc2ccccc2N1CCCS(=O)(=O)O | 0 | 15 | 38 | 34* | 0 | 9 | 4
COc1ccc(CCN2C(=O)CC(NC34CC5CC(CC(C5)C3)C4)C2=O)cc1OC (stereo not drawn) | 1 | -1 | -29 | 67* | 8 | -8 | 2
CCNC(=S)Nc1cc(-c2ccc(Cl)cc2)[nH]n1 | -2 | 7 | 97* | 44* | 3 | 0 | 29*
CC1(C)CC(=O)C(C=Nc2cccnc2/N=C/C2=C(O)CC(C)(C)CC2=O)=C(O)C1 | 7 | -36 | -2 | 25* | 1 | -10 | -2
COC(=O)[C@]12C=CCN1[C@H](c1ccc(C(F)(F)F)cc1)c1c(c3ccccc3n1S(=O)(=O)c1ccc(C)cc1)C2 | · | · | · | -1 | · | 20 | ·
NC(=O)/C(=C/c1ccco1)C(N)=S | 0 | 2 | 3 | 53* | -16 | 0 | 22*
COc1ccc(/C=N/NC(=O)C2C3CCCCC32C)cc1OC (stereo not drawn) | -5 | -6 | -4 | -1 | -5 | -4 | ·
CCn1c(C)[n+](CCCS(=O)(=O)[O-])c2cc(Cl)c(Cl)cc21 | -1 | -32 | -8 | -2 | 4 | 3 | ·
COc1ccccc1Cc1c(-c2cccc(Br)c2)nc2ccc(C)cn12 | · | · | · | 1 | · | 16 | ·
CCn1c(=O)n(CC(=O)N2CCN(c3ccc(F)cc3)CC2)c(=O)c2ccccc21 | · | · | · | -2 | · | 1 | ·
Cc1ccc(NC(=O)c2sc3nc4c(c(-c5ccco5)c3c2N)CCC4)cc1 | 1 | 2 | -9 | 6 | -3 | 24 | ·
